# Laboratory results from PubChem BioAssay (NCATS).
# Records with an inconclusive call do not appear. Entries that show only a call come without a potency. Some compounds were tested as several samples or in several runs, with calls that do not always agree. Active and inactive are the calls of the source. Unless noted, the call rests on the fitted dose curve; in most records, active means well fitted curve in the direction sought with a large enough effect; inconclusive means small, poorly fitted or top-dose-only effect, or another doubt; inactive means no such curve, though single readings can be large; an effect the other way counts as inactive or inconclusive.
# Assays:
# [1] = molecular target: Cytochrome P450 2D6 (Homo sapiens) (UniProt P10635); assay: Cytochrome P450 family 2 subfamily D member 6 (CYP2D6) small molecule antagonists: luciferase biochemical (cell-free) qHTS assay (AID 1645840; active means well fitted curve in the direction sought with a large enough effect in the repeat runs; an effect the other way counts as inactive or inconclusive; further: nearly all actives have a fitted effect of over 55% in size; further: potency means the concentration at half of the fitted maximal effect)
# Sequence of Cytochrome P450 2D6 (Homo sapiens) (P10635 whole entry, looked up): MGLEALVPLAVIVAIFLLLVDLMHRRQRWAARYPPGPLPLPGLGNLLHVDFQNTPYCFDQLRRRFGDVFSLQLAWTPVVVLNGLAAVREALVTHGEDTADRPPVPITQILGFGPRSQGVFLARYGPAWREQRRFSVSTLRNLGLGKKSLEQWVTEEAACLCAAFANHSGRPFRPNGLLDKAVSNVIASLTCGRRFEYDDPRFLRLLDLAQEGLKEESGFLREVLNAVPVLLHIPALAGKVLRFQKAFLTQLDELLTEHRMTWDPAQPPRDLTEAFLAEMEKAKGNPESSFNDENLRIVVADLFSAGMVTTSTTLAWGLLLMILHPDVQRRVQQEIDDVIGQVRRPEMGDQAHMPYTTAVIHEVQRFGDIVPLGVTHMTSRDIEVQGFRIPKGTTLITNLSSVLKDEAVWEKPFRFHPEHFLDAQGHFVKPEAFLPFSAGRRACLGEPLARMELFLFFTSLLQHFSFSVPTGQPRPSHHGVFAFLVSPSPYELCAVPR
# Summary of the method: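 P450-Glo luminescent screen: recombinant CYP2D6 enzyme–proluciferin substrate mix preincubated with compound 10 min at room temperature, then NADPH regeneration added for 1 h at room temperature. Detection reagent added for 20 min; luciferin light read as relative luminescence units.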
# [2] = molecular target: Cytochrome P450 2C9 (Homo sapiens) (UniProt P11712); assay: Cytochrome P450 family 2 subfamily C member 9 (CYP2C9) small molecule antagonists: luciferase biochemical (cell-free) qHTS assay (AID 1645842; active means well fitted curve in the direction sought with a large enough effect in the repeat runs; an effect the other way counts as inactive or inconclusive; further: nearly all actives have a fitted effect of over 55% in size; further: potency means the concentration at half of the fitted maximal effect)
# Sequence of Cytochrome P450 2C9 (Homo sapiens) (P11712 whole entry, looked up): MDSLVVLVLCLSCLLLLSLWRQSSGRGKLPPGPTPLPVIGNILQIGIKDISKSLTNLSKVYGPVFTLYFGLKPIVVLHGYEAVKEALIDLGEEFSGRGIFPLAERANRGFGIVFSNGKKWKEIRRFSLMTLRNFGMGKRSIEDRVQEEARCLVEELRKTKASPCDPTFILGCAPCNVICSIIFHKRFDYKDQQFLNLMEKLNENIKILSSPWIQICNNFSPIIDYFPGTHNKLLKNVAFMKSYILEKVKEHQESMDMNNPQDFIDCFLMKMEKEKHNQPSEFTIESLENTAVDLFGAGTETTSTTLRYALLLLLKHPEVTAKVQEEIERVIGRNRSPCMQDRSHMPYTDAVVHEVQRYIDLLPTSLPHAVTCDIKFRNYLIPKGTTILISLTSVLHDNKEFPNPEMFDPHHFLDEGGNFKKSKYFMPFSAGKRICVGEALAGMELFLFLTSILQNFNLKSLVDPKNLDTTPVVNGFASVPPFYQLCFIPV
# Summary of the method: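 Luminescence, after 20 min with luciferin detection reagent, reflected CYP2C9 turnover during a 1 h NADPH-driven reaction at 37C. Enzyme-substrate mix contained 0.4% bovine serum albumin and was preincubated with compound 10 min at room temperature.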
# [3] = A High-Content qHTS Against Drug Library for the Identification of Small Molecules that Inhibit DYT1 Early Onset Primary Dystonia-Associated Cell Pathology (AID 1645839; calls by dose curve; further: potency means the concentration at half of the fitted maximal effect)
# Summary of the method: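 Readout: %pathology, the punctate EGFP-TorsinA distribution from imaging, as the primary channel and cell count as the toxicity counterscreen. HEK293 Flp-In cells expressing delE TorsinA were induced with tetracycline and treated with compound for 48 h.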
# [4] = Primary qHTS for inhibitors of nuclear receptor binding SET domain protein 2 (NSD2) in an RCH-ACV wild type WT cells (2C) (AID 1645877); further: nearly all actives have a fitted effect of over 70% in size; further: potency means the concentration at half of the fitted maximal effect
# [5] = molecular target: Cytochrome P450 3A4 (Homo sapiens) (UniProt P08684); assay: Cytochrome P450 family 3 subfamily A member 4 (CYP3A4) small molecule antagonists: luciferase qHTS assay (AID 1645841; active means well fitted curve in the direction sought with a large enough effect in the repeat runs; an effect the other way counts as inactive or inconclusive; further: nearly all actives have a fitted effect of over 45% in size)
# Sequence of Cytochrome P450 3A4 (Homo sapiens) (P08684 whole entry, looked up): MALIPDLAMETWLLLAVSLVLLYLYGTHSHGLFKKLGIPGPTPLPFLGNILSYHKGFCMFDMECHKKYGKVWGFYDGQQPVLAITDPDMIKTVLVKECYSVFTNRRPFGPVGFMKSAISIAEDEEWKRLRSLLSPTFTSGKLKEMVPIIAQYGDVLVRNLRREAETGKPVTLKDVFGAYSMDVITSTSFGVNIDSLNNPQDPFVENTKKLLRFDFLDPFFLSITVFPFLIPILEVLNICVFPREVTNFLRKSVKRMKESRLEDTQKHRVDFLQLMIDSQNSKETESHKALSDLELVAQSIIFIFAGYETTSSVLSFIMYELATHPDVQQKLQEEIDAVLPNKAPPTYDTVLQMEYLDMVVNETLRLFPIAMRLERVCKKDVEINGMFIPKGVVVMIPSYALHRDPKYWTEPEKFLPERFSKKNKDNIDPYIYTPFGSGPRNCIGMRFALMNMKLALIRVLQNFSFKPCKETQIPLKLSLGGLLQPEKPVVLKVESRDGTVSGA
# Summary of the method: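 P450-Glo CYP3A4 enzyme with proluciferin substrate was preincubated with DMSO-dissolved compounds for 10 min at room temperature. NADPH regeneration solution started a 1 h reaction. Detection reagent stopped it, and luminescence was read after 20 min.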
# [6] = Primary qHTS for inhibitors of nuclear receptor binding SET domain protein 2 (NSD2) in an isogenic RCH-ACV NSD2 p.E1099K mutant (9B) (AID 1645876); further: nearly all actives have a fitted effect of over 70% in size; further: potency means the concentration at half of the fitted maximal effect
# [7] = NCATS anti-infectives library activity on HEK293 viability as a counter-qHTS vs the C. elegans viability qHTS (AID 1745854);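 further: HEK293 cells exposed to compounds for 24 hr before the viability read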
# Summary of the method: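 Compounds were acoustically plated (several concentrations, 1:5, final up to 41.7 uM), then 1500 HEK293 cells added per well and incubated 24 hr at 37C, 5% CO2. CellTiter-Glo was added and luminescence read after 10 min.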
# [8] = NCATS anti-infectives library activity on the primary C. elegans qHTS viability assay (AID 1745855; calls by dose curve)
# Summary of the method: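 Viability read-out is GFP fluorescence of PE254-GFP-FLuc C. elegans, measured by laser cytometry (488 nm) at day 0, 3 and 7. Ten L1 worms per well were incubated 7 days at 21 °C with compounds and bacterial capsules in S medium.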
# [9] = molecular target: Papain (Carica papaya) (UniProt P00784); assay: Primary qHTS assay for inhibitors of the protease papain (AID 1645873);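 further: papain turnover of Z-FR-AMC read as the AMC fluorescence gain over 10 min; series mostly up to about 50 µM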
# Sequence of Papain (Carica papaya) (P00784 whole entry, looked up): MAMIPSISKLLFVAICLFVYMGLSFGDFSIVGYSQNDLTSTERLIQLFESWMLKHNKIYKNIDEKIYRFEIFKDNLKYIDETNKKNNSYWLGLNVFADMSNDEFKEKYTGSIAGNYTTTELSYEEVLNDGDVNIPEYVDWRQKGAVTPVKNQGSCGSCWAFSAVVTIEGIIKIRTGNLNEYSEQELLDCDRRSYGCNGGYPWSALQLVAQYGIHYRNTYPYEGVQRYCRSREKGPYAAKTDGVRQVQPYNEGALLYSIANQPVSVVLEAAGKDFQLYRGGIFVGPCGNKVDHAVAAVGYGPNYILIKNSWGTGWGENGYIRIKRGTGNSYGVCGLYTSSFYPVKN
# [10] = molecular target: N-terminal Xaa-Pro-Lys N-methyltransferase 1 (Homo sapiens) (UniProt Q9BV86); assay: Confirmatory qHTS for Inhibitors of N-terminal methyltransferase 1 (NTMT1): MTaseGlo Assay (AID 1645874);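 further: luminescence from SAH made as NTMT1 methylates SPKRIA peptide using SAM; series mostly up to about 100 µM; nearly all actives have a fitted effect of over 65% in size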
# Sequence of N-terminal Xaa-Pro-Lys N-methyltransferase 1 (Homo sapiens) (Q9BV86 whole entry, looked up): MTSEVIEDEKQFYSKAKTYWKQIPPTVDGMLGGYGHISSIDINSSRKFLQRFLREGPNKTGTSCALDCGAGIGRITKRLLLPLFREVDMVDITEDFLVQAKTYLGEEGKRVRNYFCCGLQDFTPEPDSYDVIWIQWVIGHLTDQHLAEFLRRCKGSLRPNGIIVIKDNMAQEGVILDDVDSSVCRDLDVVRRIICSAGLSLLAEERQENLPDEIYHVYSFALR
# Summary of the method: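 qHTS format: NTMT1 125 nM, SAM 100 uM, peptide SPKRIA 1 uM final; 15 min compound preincubation, 30 min reaction at room temperature. MTase-Glo luminescence.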
# [11] = molecular target: Rap guanine nucleotide exchange factor 3 (Homo sapiens) (UniProt O95398); assay: Counterscreen qHTS for agonist of cAMP-regulated guanine nucleotide exchange factor 3 (EPAC1) (AID 1645889); further: nearly all actives have a fitted effect of over 40% in size
# Sequence of Rap guanine nucleotide exchange factor 3 (Homo sapiens) (O95398 whole entry, looked up): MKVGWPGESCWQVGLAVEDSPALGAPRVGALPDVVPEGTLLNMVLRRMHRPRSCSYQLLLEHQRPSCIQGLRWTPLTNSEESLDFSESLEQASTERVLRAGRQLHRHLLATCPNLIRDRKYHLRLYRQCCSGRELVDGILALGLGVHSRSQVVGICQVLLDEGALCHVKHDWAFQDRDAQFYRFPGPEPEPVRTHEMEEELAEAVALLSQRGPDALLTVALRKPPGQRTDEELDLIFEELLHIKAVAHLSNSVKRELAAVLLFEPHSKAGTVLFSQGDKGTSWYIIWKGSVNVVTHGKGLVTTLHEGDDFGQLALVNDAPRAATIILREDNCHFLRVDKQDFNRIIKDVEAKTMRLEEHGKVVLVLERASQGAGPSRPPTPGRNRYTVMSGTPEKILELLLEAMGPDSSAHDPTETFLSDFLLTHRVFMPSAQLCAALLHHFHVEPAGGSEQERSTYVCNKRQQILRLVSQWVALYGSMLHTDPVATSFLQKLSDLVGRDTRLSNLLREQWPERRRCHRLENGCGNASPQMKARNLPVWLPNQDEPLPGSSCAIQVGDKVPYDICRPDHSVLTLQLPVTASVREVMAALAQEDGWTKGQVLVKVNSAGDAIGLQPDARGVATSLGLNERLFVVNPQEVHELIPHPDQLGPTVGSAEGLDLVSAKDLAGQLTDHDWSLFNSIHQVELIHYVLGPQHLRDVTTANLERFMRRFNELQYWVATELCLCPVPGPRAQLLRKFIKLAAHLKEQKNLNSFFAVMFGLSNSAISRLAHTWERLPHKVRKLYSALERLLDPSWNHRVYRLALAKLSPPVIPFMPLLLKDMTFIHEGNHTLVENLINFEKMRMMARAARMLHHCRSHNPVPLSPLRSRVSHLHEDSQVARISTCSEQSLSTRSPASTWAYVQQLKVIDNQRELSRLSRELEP
# Summary of the method: (§1)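 Measured: fluorescence of BODIPY-GDP bound to Rap1B, which falls as exchange proceeds. Conditions include 50 uM competing GDP, 5 and 30 min reads, and a later cAMP challenge for antagonist detection.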
# [12] = molecular target: Rap guanine nucleotide exchange factor 3 (Homo sapiens) (UniProt O95398); assay: Confirmatory qHTS for antagonist of cAMP-regulated guanine nucleotide exchange factor 3 (EPAC1) (AID 1645880); further: nearly all actives have a fitted effect of over 55% in size
# Summary of the method: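 Nucleotide exchange uses 100 nM EPAC1, 250 nM RAP1B-BODIPY-GDP and 50 uM GDP, with compounds in a concentration-titration series. After 5 min at room temperature, fluorescence (480 nm ex/540 nm em) is read every 5 min for 30 min. Data are normalized to control ATA and DMSO.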
# [13] = molecular target: Rap guanine nucleotide exchange factor 3 (Homo sapiens) (UniProt O95398); assay: Confirmatory qHTS for agonist of cAMP-regulated guanine nucleotide exchange factor 3 (EPAC1) (AID 1645881);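 further: EPAC1 catalysed release of BODIPY-GDP from Rap1B seen as fluorescence loss; nearly all actives have a fitted effect of over 75% in size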
# [14] = molecular target: Rap guanine nucleotide exchange factor 4 (Homo sapiens) (UniProt Q8WZA2); assay: Confirmatory qHTS for agonist of cAMP-regulated guanine nucleotide exchange factor 4 (EPAC2) (AID 1645884);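 further: nucleotide exchange releases bodipy-GDP from Rap1 and this lowers its fluorescence; nearly all actives have a fitted effect of over 65% in size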
# Sequence of Rap guanine nucleotide exchange factor 4 (Homo sapiens) (Q8WZA2 whole entry, looked up): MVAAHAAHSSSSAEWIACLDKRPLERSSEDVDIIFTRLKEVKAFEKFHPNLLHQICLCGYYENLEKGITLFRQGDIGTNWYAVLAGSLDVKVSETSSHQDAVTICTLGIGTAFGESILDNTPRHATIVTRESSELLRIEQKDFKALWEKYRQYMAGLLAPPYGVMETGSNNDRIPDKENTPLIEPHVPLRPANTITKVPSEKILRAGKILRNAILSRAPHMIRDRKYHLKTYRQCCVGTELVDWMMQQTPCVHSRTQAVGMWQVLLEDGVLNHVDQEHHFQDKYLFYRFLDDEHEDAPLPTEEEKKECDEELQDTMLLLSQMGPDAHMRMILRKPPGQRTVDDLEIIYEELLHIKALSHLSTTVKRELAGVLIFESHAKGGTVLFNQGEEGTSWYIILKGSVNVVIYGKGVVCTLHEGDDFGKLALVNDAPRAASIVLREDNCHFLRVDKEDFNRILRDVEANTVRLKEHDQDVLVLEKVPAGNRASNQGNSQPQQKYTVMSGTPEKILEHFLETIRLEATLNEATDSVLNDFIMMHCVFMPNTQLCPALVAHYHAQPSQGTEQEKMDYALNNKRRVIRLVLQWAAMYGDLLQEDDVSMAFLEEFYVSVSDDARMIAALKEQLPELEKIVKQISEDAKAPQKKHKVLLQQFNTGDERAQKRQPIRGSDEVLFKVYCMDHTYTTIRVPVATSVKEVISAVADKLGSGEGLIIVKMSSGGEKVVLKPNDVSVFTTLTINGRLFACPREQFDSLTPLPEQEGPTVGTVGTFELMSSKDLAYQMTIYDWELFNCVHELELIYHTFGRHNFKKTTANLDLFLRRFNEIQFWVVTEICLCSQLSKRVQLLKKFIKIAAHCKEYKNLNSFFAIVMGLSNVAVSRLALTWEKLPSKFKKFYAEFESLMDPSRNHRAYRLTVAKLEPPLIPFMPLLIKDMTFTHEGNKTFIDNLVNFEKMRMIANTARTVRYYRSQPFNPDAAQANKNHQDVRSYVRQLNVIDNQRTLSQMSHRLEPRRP
# [15] = molecular target: Rap guanine nucleotide exchange factor 4 (Homo sapiens) (UniProt Q8WZA2); assay: Confirmatory qHTS for antagonist of cAMP-regulated guanine nucleotide exchange factor 4 (EPAC2) (AID 1645885); further: nearly all actives have a fitted effect of over 25% in size; further: potency means the concentration at half of the fitted maximal effect
# [16] = molecular target: Rap guanine nucleotide exchange factor 3 (Homo sapiens) (UniProt O95398); assay: Counterscreen qHTS for antagonist of cAMP-regulated guanine nucleotide exchange factor 3 (EPAC1) (AID 1645888);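 further: fluorescence loss as bound BODIPY-GDP is released from Rap1B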
# Summary of the method: as §1
compound,measurement,setting,value
C[C@]12CC[C@H]3[C@@H](CCC4=CC(=O)CC[C@@]43C)[C@@H]1CC[C@@H]2C(=O)CO,Potency,[1],inactive
same,Potency,[2],inactive
Cc1ccc(Nc2c(F)cccc2Cl)c(CC(=O)O)c1,Potency,[3],inactive
same,Potency,[4],inactive
CCN(CC)CCOC(=O)C(c1ccccc1)C1CCCCC1 (centres undefined),Potency,[1],3.09 µM (active)
C[C@@H]1C[C@H]2[C@@H]3CCC4=CC(=O)C=C[C@]4(C)[C@@]3(F)[C@@H](O)C[C@]2(C)[C@H]1C(=O)CO,Potency,[1],inactive
same,Potency,[2],11 µM (active)
c1ccc(OCc2ccc(CCCN3CCOCC3)cc2)cc1,Potency,[1],6.92 µM (active)
same,Potency,[2],inactive
CN1CCC(=C2c3ccccc3Sc3ccccc32)CC1,Potency,[1],1.38 µM (active)
same,outcome,[5],inactive
same,Potency,[2],inactive
same,Potency,[6],16.8 µM (active)
same,Potency,[4],11.9 µM (active)
CC1(C)O[C@@H]2[C@@H](CO[C@@]3(COS(N)(=O)=O)OC(C)(C)O[C@@H]23)O1,Potency,[3],inactive
same,Potency,[2],inactive
same,Potency,[6],inactive
same,Potency,[4],inactive
same,Potency,[7],inactive
same,Potency,[8],inactive
CNC(=O)CN(CCN(CCN(CC(=O)[O-])CC(=O)NC)CC(=O)[O-])CC(=O)[O-].O.[Gd+3],Potency,[1],inactive
same,outcome,[5],inactive
same,Potency,[2],inactive
same,Potency,[6],inactive
same,Potency,[4],inactive
C[C@]12CC[C@@H]3c4ccc(O)cc4CC[C@H]3[C@@H]1CC[C@@H]2O,Potency,[1],inactive
same,Potency,[2],inactive
same,Potency,[9],inactive
same,Potency,[6],16.6 µM (active)
same,Potency,[4],7.42 µM (active)
O=C(Nc1ccc(Cl)c(Cl)c1)C1CC1,Potency,[1],inactive
COc1cc(C=C2CCC/C(=C\c3ccc(O)c(OC)c3)C2=O)ccc1O,Potency,[3],7.08 µM (active)
same,Potency,[6],0.237 µM (active)
same,Potency,[4],0.188 µM (active)
COc1cc2c(cc1OC)C(C(C(=O)N(CCc1ccc(OC)c(OC)c1OC)CCc1ccc(OC)c(OC)c1OC)c1ccccc1)=NCC2 (centres undefined),Potency,[1],12.3 µM (active)
same,Potency,[2],4.36 µM (active)
N[C@H](CO)C(=O)O,Potency,[1],inactive
same,Potency,[2],inactive
same,Potency,[9],inactive
COc1cc2c(cc1OC)[C@@H]1CC(=O)[C@@H](CC(C)C)CN1CC2,Potency,[3],inactive
same,Potency,[2],15.5 µM (active)
same,Potency,[6],inactive
same,Potency,[4],inactive
CCCCC1=NC2(CCCC2)C(=O)N1Cc1ccc(-c2ccccc2-c2nn[nH]n2)cc1,Potency,[3],inactive
same,Potency,[2],17.4 µM (active)
same,Potency,[6],inactive
same,Potency,[4],inactive
same,Potency,[7],inactive
O=C(COc1ccc(Cl)cc1)N1CCN(Cc2ccc3c(c2)OCO3)CC1,Potency,[1],0.436 µM (active)
same,Potency,[2],12.3 µM (active)
CC(=O)OCC(=O)[C@@]1(OC(C)=O)[C@@H](C)C[C@H]2[C@@H]3C[C@H](F)C4=CC(=O)C=C[C@]4(C)[C@@]3(F)[C@@H](O)C[C@@]21C,Potency,[3],inactive
same,Potency,[4],0.0188 µM (active)
CN(C)/N=N/c1nc[nH]c1C(N)=O,Potency,[3],inactive
same,Potency,[6],inactive
same,Potency,[4],inactive
Cc1c(C)n(CCN(C)C)c2ccc(C(=O)OCCN(C)C)cc12,Potency,[1],inactive
same,Potency,[2],inactive
CC(=O)OCC(=O)[C@@]12OC(C)(C)O[C@@H]1C[C@H]1[C@@H]3C[C@H](F)C4=CC(=O)C=C[C@]4(C)[C@@]3(F)[C@@H](O)C[C@@]12C,Potency,[3],inactive
same,Potency,[6],inactive
same,Potency,[4],0.9 nM (active) and inactive
O=c1c(-c2ccccc2)c1-c1ccccc1,Potency,[1],inactive
CCCCCC=CCC=CCCCCCCCC(=O)OCC,Potency,[3],inactive
same,Potency,[2],9.77 µM (active)
same,Potency,[6],23.7 µM (active)
same,Potency,[4],18.8 µM (active)
COC(=O)C1=C(C)NC(C)=C(C(=O)O[C@@H]2CCCN(Cc3ccccc3)C2)[C@@H]1c1cccc([N+](=O)[O-])c1,Potency,[10],inactive
c1ccc(-c2ccc(C(c3ccccc3)n3ccnc3)cc2)cc1 (centres undefined),Potency,[11],inactive
CCCCc1nc(Cl)c(CO)n1Cc1ccc(-c2ccccc2-c2nn[nH]n2)cc1,Potency,[7],inactive
Cc1cccn2c(=O)c(-c3nnn[nH]3)cnc12,Potency,[2],inactive
same,Potency,[6],inactive
same,Potency,[4],inactive
CC1=C(C(=O)OC(C)C)C(c2cccc([N+](=O)[O-])c2)C(C(=O)OC2CN(C(c3ccccc3)c3ccccc3)C2)=C(N)N1 (centres undefined),Potency,[2],1.95 µM (active)
same,Potency,[6],inactive
same,Potency,[4],inactive
same,Potency,[12],inactive
same,outcome,[13],inactive
same,Potency,[14],inactive
same,Potency,[15],inactive
COc1ccc(/C=C/C(=O)c2ccc(OC)cc2OC)cc1,Potency,[2],4.36 µM (active)
same,Potency,[6],11.9 µM (active)
same,Potency,[4],10.6 µM (active)
same,outcome,[13],inactive
same,Potency,[14],inactive
same,Potency,[15],15.6 µM (active) and inactive
same,outcome,[16],inactive
same,Potency,[11],inactive
CC(=O)O[C@]1(C(C)=O)CC[C@H]2[C@@H]3C[C@H](C)C4=CC(=O)CC[C@]4(C)[C@H]3CC[C@@]21C,outcome,[5],inactive
same,Potency,[2],3.09 µM (active)
same,Potency,[6],25.8 µM (active)
